# Experimental data taken from PubChem BioAssay (NCI).
# About 83,000 compounds went through this panel and 20% of them were active in at least one assay; those are over-represented in the sample as a whole.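 Step 1: grow cells in 96-well plates. Step 2: add test compound at a single concentration. Step 3: incubate 48 h. Step 4: record percent growth.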 Unmarked numbers belong to inactive results. Active and inactive are the calls of the source. How the source made its calls: active means growth percent below 10; inactive means the rest.
# Assays:
# Assay in all cases: NCI-60 one-dose screen, 48 h (100 = growth as untreated, 0 = no growth, -100 = all killed)
# Details in all cases: 10 µM unless noted
# NCI-H23 lung = system: NCI-H23 lung
# NCI-H226 lung = system: NCI-H226 lung
# NCI-H322M lung = system: NCI-H322M lung
# HOP-62 NSCLC = system: HOP-62 NSCLC
# NCI-H460 lung = system: NCI-H460 lung
# HOP-92 NSCLC = system: HOP-92 NSCLC
# NCI-H522 lung = system: NCI-H522 lung
# A549/ATCC NSCLC = system: A549/ATCC NSCLC
# 786-0 renal = system: 786-0 renal
# DU-145 prostate = system: DU-145 prostate
# K-562 leukemia = system: K-562 leukemia
# MALME-3M melanoma = system: MALME-3M melanoma
# MDA-MB-231 breast = system: MDA-MB-231 breast
# RXF 393 renal = system: RXF 393 renal
# SF-268 CNS = system: SF-268 CNS
# SF-295 CNS = system: SF-295 CNS
# SF-539 CNS = system: SF-539 CNS
# UACC-257 melanoma = system: UACC-257 melanoma
# M14 melanoma = system: M14 melanoma
SMILES,growth (NCI-H23 lung) [%],growth (NCI-H226 lung) [%],growth (NCI-H322M lung) [%],growth (HOP-62 NSCLC) [%],growth (NCI-H460 lung) [%],growth (HOP-92 NSCLC) [%],growth (NCI-H522 lung) [%],growth (A549/ATCC NSCLC) [%],growth (786-0 renal) [%],growth (DU-145 prostate) [%],growth (K-562 leukemia) [%],growth (MALME-3M melanoma),growth (MDA-MB-231 breast) [%],growth (RXF 393 renal),growth (SF-268 CNS) [%],growth (SF-295 CNS),growth (SF-539 CNS),growth (UACC-257 melanoma) [%],growth (M14 melanoma) [%]
C/C(=N\NC(=O)Cn1c(-c2ccc(S(C)(=O)=O)cc2)nc2cc(Cl)ccc21)c1ccc(Cl)cc1,83,79,86,80.9,82.8,86.2,74.9,66.7,92.1,90,62.9,90.3%,73.4,79.3%,72.4,81.1%,83.1%,79.2,81
N#Cc1c(Oc2ccc([N+](=O)[O-])cc2)nc2sc3cc(Cl)ccc3n2c1=N,73.7,56.8,98.2,107,96.5,83.7,93.7,72.9,64.3,105,118,-10.6% (active),97.3,32.6%,64.9,76.4%,106%,57.6,78
CS(=O)(=O)c1ccc(-c2nc3cc(Cl)ccc3n2CC(=O)N/N=C/c2ccc(Cl)cc2)cc1,60.3,84.8,70.4,56.4,48.7,68.1,46,68.5,16.1,70.1,17,46.6%,48.9,-25.1% (active),50.2,-36.9% (active),-3.48% (active),67.7,61.2
CCN(CC)CCCC(C)NCc1ccccc1 (stereo unspecified),101,109,88.1,108,106,85.1,73.3,99.5,89.8,97.8,118,91.1%,105,135%,100,101%,102%,102,91.4
